Our source for the inhibition values is PubChem BioAssay AID602252 (Broad Institute, 2012).

Each structure is given as a SMILES string. Screen size: about 300,000 compounds; about 2,700 (0.9%) were called active. The sample as a whole holds a higher share of actives than the screen did. A number with no mark means an inactive call.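 How the source made its calls: active means mean inhibition of at least 30% with at least half of replicates also reaching 30%; inconclusive means no clear call, values can overlap the other calls; inactive means the rest.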

What is called inhibition is the relative decrease from the control value, in per cent.

For this test, the target named is Golgi-associated PDZ and coiled-coil motif-containing protein (Homo sapiens) (UniProt Q9HD26). Kind of test: blockade of CAL PDZ-reporter peptide interaction – biochemical, fluorescence polarization, untagged CAL PDZ, HTS, primary screen (AID 602252).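 Further: 0% = DMSO neutral control and 100% = excess unlabeled competitor peptide PRC23.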 As to conditions: purified CAL PDZ, TMR-peptide fluorescence polarization, 1 h; at 24.9 µM; active compounds read high. In general terms: Fluorescence polarisation rises when a labelled molecule tumbles more slowly, as on binding a larger partner.
As for `Cc1ccc(S(=O)(=O)N2CCN(C(=O)COC(=O)/C=C/c3cccc(Cl)c3)CC2)c(C)c1`, the inhibition is -0.868%. In the case of `Cc1oc2nc(SCC(=O)NCc3cccnc3)nc(N)c2c1C` it was -4.94%; in that of `CCOC(=O)C(=O)Nc1nc(-c2ccccc2)c(CC)s1`, 65.4% (active). Under `CCCCCc1ccc(-c2cn(Cc3ccc4ccccc4c3)nn2)cc1` stands -1.31%; under `COc1cccc(OCc2cc(C(=O)N3CCN(C(=O)c4ccco4)CC3)no2)c1`, 139% (active). Under `COc1ccc(C(CNC(=O)c2cccnc2SC)N2CCOCC2)cc1` (stereo not drawn) stands -3.62%; under `Cn1c(SCC(=O)Nc2ccc(Br)cc2F)nnc1-c1ccco1`, -0.672%; under `O=C(Nc1c(Br)cc2c(c1Br)Cc1cc([N+](=O)[O-])ccc1-2)C(Cl)Cl`, -7.68%. With `O=C(O)c1ccc(S(=O)(=O)N2CCOCC2)o1`, the inhibition was 32.5% (active). In the case of `Cc1cccc(CC2(O)C(=O)Nc3ccccc32)n1` (stereo not drawn) it was 3.12%; in that of `CC(C)OC(=O)c1c(NC(=O)c2ccco2)sc2c1CCCC2`, -1.93%; in that of `CCOc1ccc(C(=O)Nc2ccc(S(=O)(=O)Nc3cc(C)on3)cc2)cc1`, -5.22%. Under `CCN(CC)CCCNC(=O)c1ccc2c(=O)n(Cc3ccc4c(c3)OCO4)c(=S)[nH]c2c1` stands -3.92%.

For `Cc1ccc(OCC(=O)Nc2ccc(S(=O)(=O)Nc3ccccn3)cc2)cc1`, the inhibition is -5.23%. Consider `O=[N+]([O-])c1cc(S(=O)(=O)NCCc2ccccn2)ccc1Cl`, for which the inhibition was 40.3% (active). Under `CSCCC1NC(=O)N(CC(=O)Nc2cccc(S(=O)(=O)N3CCCCCC3)c2)C1=O` (stereo not drawn) stands -13.3%; under `Cc1ccc(-c2cc(C(=O)N3CCc4ccccc4C3)no2)cc1`, 1.04%.

Regarding `O=C(Nc1ccc(S(=O)(=O)N2CCOCC2)cc1)C1CCN(S(=O)(=O)c2ccc(Cl)cc2)CC1`, the inhibition is -10.9%.

Take `CC(=O)Nc1ccc(S(=O)(=O)NCCC(=O)N2CCN(c3ccccc3Cl)CC2)cc1`: the inhibition is -2.76%. Under `CCO[C@H]1OC(C(=O)N2CCCCCCC2)=C[C@@H](c2ccc(C(F)(F)F)cc2)[C@@H]1CCCO` stands -1.81%; under `COc1ccccc1N(CCOc1ccccc1)S(=O)(=O)c1ccccc1`, 71% (active). In the case of `COc1ccc(-c2noc(CCC(=O)N3CCN(c4cccc(C)c4)CC3)n2)cc1` it was -3.56%; in that of `CC(=O)Nc1ccc(NC(=S)NC(=O)c2ccc([N+](=O)[O-])c(C)c2)cc1`, -0.773%. For the compound `Cc1cccc(OCC(=O)OCC(=O)Nc2ccc(Cl)cn2)c1`, the inhibition is 74.8% (active). Consider `C=CCC[C@H](Cc1ccc(F)cc1)C(=O)OC[C@@H](NC(=O)[C@@H](CC=C)CC(=O)N[C@H](CO)Cc1ccccc1)C(C)(C)C`, for which the inhibition was 40.2% (active). On to `COc1ccc(S(=O)(=O)N2CCOCC2)cc1NC(=O)c1ccc(OCC(C)C)c(OC)c1`, for which the inhibition was -4%. On to `CC/C(=C(/c1ccccc1)c1ccc(OCC[N+](C)(C)C)cc1)c1ccccc1`, for which the inhibition is 5.44%. Take `S=C(c1ccc(-c2ccccc2)o1)N1CCCCC1`: the inhibition was 54.6% (active). In the case of `Cc1cnc(NC(=O)c2ccc(Cl)nc2)s1` it was 5.61%; in that of `C=CC[C@@H](CC(=O)N[C@@H](CO)Cc1ccccc1)C(=O)NCCOC(=O)[C@@H](CC=C)CC(=O)OC(C)(C)C`, -4.88%; in that of `Cc1ccc(S(=O)(=O)NCCC(=O)Nc2ccc(C)c(Cl)c2)cc1C`, -1.6%.

As for `CCCCN(CC(=O)Nc1cccc(S(=O)(=O)N2CCCC2)c1)Cc1nc2ccccc2c(=O)[nH]1`, the inhibition was -3.98%.

For the compound `Cc1cc(C)cc(C(=O)NCC(=O)OCC(=O)N2CCCCC2)c1`, the inhibition was -4.99%. In the case of `Cc1cc(CNC(=O)C2CCC(=O)N(CCc3ccc(Cl)cc3)C2)no1` (stereo not drawn) it was 45.2% (active); in that of `COc1cc(C)ccc1OCC(=O)OCC(=O)c1ccc[nH]1`, 3.54%. Under `CCOc1ccc(NC(=O)c2nc(SCC)ncc2Cl)cc1` stands -1.2%; under `COc1ccc(CNC(=O)C2CCN(S(=O)(=O)N3CCOCC3)CC2)cc1`, -1.68%; under `O=C(C1CCN(C2CCN(Cc3cccc4c3OCO4)CC2)CC1)N1CCOCC1`, 37.8% (active).

Take `COc1ccc(C)cc1NC(=O)CN1c2cccc3cccc(c23)S1(=O)=O`: the inhibition was -0.836%. Under `Cc1ccc(S(=O)(=O)NC2CCCCCC2)cc1` stands 0.011%; under `N=c1c2c(-c3ccccc3)c(-c3ccccc3)oc2ncn1Cc1ccco1`, 4.45%.

On to `C=CCOc1ccc(/C=C2/C(=O)ON=C2C)cc1OCC`, for which the inhibition was -3%. `Cc1noc(NS(=O)(=O)c2ccc(NC(=O)C34CCC(CC3)C4)cc2)c1C`: the inhibition is -5.91%. Under `O=S(=O)(Cc1ccc(Cl)cc1Cl)c1ccc(Cl)cc1` stands -1.54%; under `C=CC(COCc1ccccc1)N(CC(=O)OC)S(=O)(=O)c1cc(Br)ccc1OC` (stereo not drawn), -5.08%; under `CCN1CCC(O)(/C=C/c2ccc(C)cc2)C(C(=O)/C=C/c2ccc(C)cc2)C1` (stereo not drawn), 8.48%. For the compound `COc1ccc2c(c1)[C@H]1[C@H](CO2)[C@H](c2ccccc2)[C@]2(C)C(=O)Nc3cc(F)c(F)cc3C(=O)N12`, the inhibition was -3.04%. Under `Cc1ccc(N=Cc2c(O)cc(C)oc2=O)c(C)c1` stands -1.38%; under `CN1C(c2ccc(F)cc2)=CS/C1=C(/C#N)c1nnc2n1-c1ccccc1SC2`, 7.66%. Under `CC(=O)NC(=S)Nc1ccc(NC(=S)NC(=O)c2ccc([N+](=O)[O-])cc2)cc1` stands 56.3% (active); under `O=C(CC1Sc2ccccc2NC1=O)NNc1ccc(Cl)c(Cl)c1` (stereo not drawn), -5.96%. In the case of `O=C(NN=Cc1ccccc1O)NN=Cc1ccccc1O` it was -7.2%; in that of `Cn1c(CCN2CCCC2)nc2cc(NS(=O)(=O)c3ccccc3)ccc21`, -2.75%; in that of `COc1cccc(NC(=O)N2CCC(NC(=O)C(Cc3cccc(C)c3)NC(C)=O)CC2)c1` (stereo not drawn), -5.2%.

In the case of `O=C(COC(=O)c1ccco1)Nc1ccc(Cl)cn1`, the inhibition is -5.62%.

With `COC(=O)Cc1c(-c2[nH]c3ccccc3c2CC(=O)OC)[nH]c2ccccc12`, the inhibition was -2.69%.

For the compound `CCc1cccc(C)c1NC(=O)COC(=O)Cc1ccsc1`, the inhibition is 5.55%. In the case of `O=C(c1ccc(N2CCOCC2)c([N+](=O)[O-])c1)N1CCN(c2ccccc2F)CC1` it was -2.67%; in that of `COc1ccc(/C=C/c2noc(-c3ccccc3OC(C)=O)n2)cc1`, 87% (active); in that of `CCn1c(-c2ccncc2)n[nH]c1=S`, -0.231%. Under `COc1cc(C(=O)NC2CCN(C)CC2)ccc1Nc1ncc2c(n1)N(C1CCC(O)CC1)CCC(=O)N2C` (stereo not drawn) stands -0.543%. In the case of `COc1ccc(NC(=O)NCc2ccc3c(c2)OCO3)c(OC)c1` it was -1.76%; in that of `CCOc1ccc(-c2nc(C)sc2CC(=O)O)cc1`, -0.665%; in that of `O=C(O)c1cccc(S(=O)(=O)Nc2ccc(O)cc2Sc2nc3ccccc3s2)c1`, -1.01%. As for `O=C(CN1CCN(c2ccccn2)CC1)NC1CCCCC1`, the inhibition is 11.4%. `CCCc1cc(-c2n[nH]c(=S)n2Cc2ccccc2)cs1`: the inhibition is -5.83%. As for `O=C(O)CN(Cc1ccco1)S(=O)(=O)c1ccccc1`, the inhibition was -2.04%. Under `O=[N+]([O-])c1cc2ccccc2nc1-c1ccccc1` stands 3.37%; under `O=S(=O)(c1ccc(OCC(O)CN2CCN(c3ccccc3Cl)CC2)cc1)N1CCOCC1` (stereo not drawn), -2.34%.

With `COc1ccc(C(=O)CSc2nnc(COc3ccccc3)n2Cc2ccco2)cc1`, the inhibition is -1.09%. As for `O=C(NCc1ccccc1Cl)C1CCN(S(=O)(=O)N2CCOCC2)CC1`, the inhibition was 137% (active). Under `CC(C)NC(=S)N1CCN(C(c2ccccc2)c2ccccc2)CC1` stands -1.91%. In the case of `COc1cc(OC)c(C(=O)NNC(=O)c2ccc(NS(=O)(=O)c3cccs3)cc2)cc1OC` it was -2.8%; in that of `CC(C)N(C(=O)CSc1nnc(NC2CC2)s1)c1ccccc1`, 31.5% (active). In the case of `CC(=O)c1c(C)[nH]c(C(=O)OCC(=O)Nc2cc(S(=O)(=O)N3CCCCC3)ccc2C)c1C` it was -0.974%; in that of `O=C(Nc1ccc(Cl)cc1)N1CCc2[nH]c3ccccc3c2C1`, -12.5%. For the compound `COC(=O)Nc1sc2nc(C)cc(C)c2c1-n1cccc1`, the inhibition was 0.432%. Under `Cc1ccc(OCC(=O)Nc2ccc(-c3nc4ncccc4o3)cc2)cc1` stands 46% (active); under `CN1CCC(N(C)C(=O)c2ccc(Cl)c(S(=O)(=O)Nc3ccc(Cl)cc3)c2)CC1`, 4.93%; under `CCC(CO)Oc1cc(NC(=O)c2cccc3ccccc23)c2ncn(C(C)C)c2c1` (stereo not drawn), -1.65%. In the case of `O=C(CCc1ccccc1)Nc1nn[nH]n1` it was -4.68%. Under `COC[C@@H]1NS(=O)(=O)c2ccc(Br)cc2O[C@H]1c1ccccc1` stands -7.2%; under `CCN(CC(=O)NCc1ccc(Cl)cc1)C(=O)CSc1ccccc1`, 62.6% (active). For the compound `O=C1NC(c2ccccc2)Cc2ccncc21` (stereo not drawn), the inhibition was 0.221%. Consider `COCCN1C(=O)c2oc3c(C)cc(C)cc3c(=O)c2C1c1cccc(O)c1` (stereo not drawn), for which the inhibition was 47.9% (active). In the case of `O=C(Nc1ccn(CCCNCc2ccc3[nH]ccc3c2)c(=O)n1)OCc1ccccc1` it was -6.18%; in that of `O=C(N/N=C/c1ccc(OC(=O)c2ccccc2Cl)cc1)c1ccc(O)cc1`, -4.63%. In the case of `Cc1ccccc1NCC(=O)N/N=C\c1ccc([N+](=O)[O-])s1` it was -2.26%.
